JMJD2A Tudor – inhibitors of human JMJD2A Tudor domain; AID 504339; Potency, µM (top dose mostly 114 µM), for inactives: top-dose activity change, negative = inhibition, most hits filed as inhibitors; hit rate 4.4% among 390,000; AlphaScreen JMJD2A-Tudor / H3K4me3 peptide binding; further: potency means the concentration at half of the fitted maximal effect; on the % scale 0 is the no-effect control and ±100 the full control effect; nearly all actives have a fitted effect of over 50% in size
Target sequence (O75164 whole entry, looked up, the tested form may be a part): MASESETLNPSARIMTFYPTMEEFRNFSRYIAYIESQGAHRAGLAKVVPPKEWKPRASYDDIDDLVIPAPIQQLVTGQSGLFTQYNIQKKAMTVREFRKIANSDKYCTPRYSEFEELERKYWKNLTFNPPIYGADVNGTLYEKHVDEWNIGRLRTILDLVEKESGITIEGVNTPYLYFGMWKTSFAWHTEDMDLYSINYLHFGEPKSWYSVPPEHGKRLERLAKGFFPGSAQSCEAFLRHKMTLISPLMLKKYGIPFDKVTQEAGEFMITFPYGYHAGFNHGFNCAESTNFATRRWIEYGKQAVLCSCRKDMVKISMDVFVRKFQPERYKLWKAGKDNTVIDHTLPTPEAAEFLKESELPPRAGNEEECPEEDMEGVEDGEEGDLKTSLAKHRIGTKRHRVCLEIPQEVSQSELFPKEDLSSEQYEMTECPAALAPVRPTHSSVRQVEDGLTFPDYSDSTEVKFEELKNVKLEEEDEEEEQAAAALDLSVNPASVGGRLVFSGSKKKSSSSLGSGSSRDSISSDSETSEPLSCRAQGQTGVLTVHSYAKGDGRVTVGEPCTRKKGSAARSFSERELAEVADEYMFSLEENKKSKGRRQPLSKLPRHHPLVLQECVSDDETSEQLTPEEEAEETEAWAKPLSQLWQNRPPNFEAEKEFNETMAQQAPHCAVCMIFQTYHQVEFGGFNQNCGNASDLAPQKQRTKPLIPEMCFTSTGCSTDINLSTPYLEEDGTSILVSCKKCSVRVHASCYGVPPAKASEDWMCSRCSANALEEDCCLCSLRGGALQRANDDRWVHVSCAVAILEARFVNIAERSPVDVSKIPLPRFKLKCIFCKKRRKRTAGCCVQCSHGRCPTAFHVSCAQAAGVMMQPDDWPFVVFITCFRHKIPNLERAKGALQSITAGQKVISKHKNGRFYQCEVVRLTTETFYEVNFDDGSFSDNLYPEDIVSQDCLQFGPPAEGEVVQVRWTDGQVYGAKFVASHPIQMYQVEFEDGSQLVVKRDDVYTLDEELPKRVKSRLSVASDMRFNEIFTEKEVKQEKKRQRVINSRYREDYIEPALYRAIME
HP1b binding inh – HP1-beta chromodomain-methylated histone interaction inhibition; P83916; AlphaScreen HP1-beta / biotin-H3K9me3 peptide binding; Potency, µM (series often up to 114 µM), without a hit: at the top dose activity change, negative = inhibition, hits mostly inhibitors; hit rate 0.56% among 390,000; AID 540317; further: potency means the concentration at half of the fitted maximal effect; nearly all actives have a fitted effect of over 70% in size
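Compound inhibition of the preformed complex between 50 nM HP1-beta and 50 nM biotinylated H3K9me3 peptide was read by AlphaScreen. Buffer was PBS pH 7.4 with 0.01% Tween-20. Incubations ran 30 min at room temperature, with 10 ug/mL donor/acceptor beads.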
G9a block – inhibitors of human histone lysine methyltransferase G9a | G9a H3K9 monomethylation, AlphaScreen, 2 h | Potency, µM (highest dose often 102 µM), without a hit: at the top dose activity, negative = inhibition, usual class: inhibitors | hit rate 8.8% among 350,000 | AID 504332; further: potency means the concentration at half of the fitted maximal effect; on the % scale 0 is the no-effect control and ±100 the full control effect; nearly all actives have a fitted effect of over 75% in size
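G9a (20 nM) preincubated 15 min RT with compounds, then 500 nM biotinylated H3K9 peptide and 20 uM SAM added; 2 h RT reaction. Monomethyl-H3K9 product detected by AlphaScreen with anti-H3K9me1 antibody, streptavidin donor and anti-rabbit IgG acceptor beads.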
BAZ2B inh – inhibitors of human BAZ2B bromodomain. AlphaScreen BAZ2B-H3K14Ac peptide displacement. Potency, µM (titrated, usually from 114 µM), for inactives: top-dose activity change, negative = inhibition, hits mostly inhibitors. hit rate 4.4% among 360,000. AID 504333; further: potency means the concentration at half of the fitted maximal effect; on the % scale 0 is the no-effect control and ±100 the full control effect; nearly all actives have a fitted effect of over 60% in size
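Inhibition is scored as reduced AlphaScreen emission. The BAZ2B/b-H3(5-23)K14Ac complex (50 nM each) in PBS pH 7.4, 0.01% Tween-20 meets compound (up to 110 uM) for 30 min at RT before bead addition.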
CtBP-E1A blk – CtBP/E1A binding inhibition; AlphaScreen GST-E1A/His-CtBP binding, 1536-well; active compounds read low; activity change, % (test concentration not listed); hit rate 0.49% among 340,000; AID 651724; in the data active means activity change below about -65%; inconclusive means mostly about -30% to -63%; further: on the % scale 0 is the no-effect control and ±100 the full control effect
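Protein mix (5X: 125 nM each GST-E1A, His-CtBP) was incubated with pinned compound 2 h at 37 deg C in dark, in 50 mM Tris pH 8.0 buffer with 300 mM NaCl. Glutathione donor and nickel acceptor beads followed; AlphaScreen signal read after 1 h.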
Six1-Eya2 blk – blocks human Six1 binding to Eya2. Q15475+O00167. AlphaScreen GST-Six1/His-Eya2 binding, biochemical; active compounds read low. activity change, % (test concentration not listed). hit rate 0.56% among 360,000. AID 651725; in the data active means activity change below about -65%; inconclusive means mostly about -30% to -63%; further: on the % scale 0 is the no-effect control and ±100 the full control effect
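AlphaScreen with GST-Six1 and His-Eya2 (5X mix: 250 nM and 500 nM), glutathione donor and nickel acceptor beads; buffer 50 mM Tris pH 8.0, 300 mM NaCl, 1 mM TCEP; 1 h at 37 C in the dark.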
Numbers without * were called inactive; ? = inconclusive; . = not tested or not shown; [ ] = remark or other dose. Only some compounds are listed: those with a hit (about 10% of all), similar ones and a draw of the others. Unless noted, the call rests on the fitted dose curve; in most records, active means well fitted inhibition curve with a large enough effect; inconclusive means small, poorly fitted or top-dose-only effect; inactive means no such curve, though single readings can be large or run the other way.

SMILES	JMJD2A Tudor	HP1b binding inh	G9a block	BAZ2B inh	CtBP-E1A blk	Six1-Eya2 blk
Cc1ccc(C)c(NC(=O)Cn2ncc3c([nH]c4ccccc43)c2=O)c1	-5%	18%	0%[59 µM]	3%	.	.
COc1cc(OC)c(OC)cc1/C=N/NC(=O)c1ccc(=O)n(C)c1	-18%[57.1 µM]	18%	23%[59 µM]	-4%	-1	-3
CN(C)S(=O)(=O)c1cccc(NC(=O)CNC2CCCCC2)c1	22µM*	?	50µM*	?	.	-3
Cc1ccc(C(=O)O)cc1-n1c(C)cc(C=O)c1C	-30%	15%	?	79µM*	0	-16
Cc1ccc2c(c1)C(=O)OC(C(=O)Nc1ncc(Cc3ccc(C(C)C)cc3)s1)C2 (configuration not stated)	8%	30%	10%[59 µM]	-2%	.	.
CCc1cc[n+](/C(C(=S)Nc2cccc(C)c2)=C(/[O-])c2ccc(C)c([N+](=O)[O-])c2)cc1	-31%	?	40µM*	?	-1	-15
CCOC(=O)c1c(NC(=O)COc2ccccc2)sc(C(C)=O)c1C	-1%	?	13µM*	5%	.	.
COc1ccc(SCC(c2ccccc2)N2CCN(CC(C)C)CCC2=O)cc1 (configuration not stated)	27%	70%	.	.	.	.
COc1ccc2c(c1)CC/C(=C\c1ccc(OC)c(Cn3nc(C)cc3C)c1)C2=O	89µM*	1%	?	?	-15	-12
Cc1ccc(NC(=O)CN2C(=O)S/C(=C\c3cccn3-c3cccc(C(=O)O)c3)C2=O)c(C)c1	22µM*	50µM*	?	40µM*	0	-8
CS(=O)(=O)N1CCC[C@@]2(CCN(c3ccccn3)C2)C1	.	.	-6%[12.7 µM]	.	.	.
COc1ccc(CC(=O)Nc2ccc(S(=O)(=O)Nc3nccs3)cc2)cc1	?	-8%	-79%	-26%	-2	-5
C=CCn1c(=O)c2ccccc2n2c(=S)[nH]nc12	7.9µM*	-19%	7.9µM*	-10%	-4	-8
COc1ccc(CNC(=O)CCc2c(C)c3cc4c(C)coc4cc3oc2=O)cc1	-18%	22%	-26%[59 µM]	-10%	.	.
O=C(NCc1ccco1)c1ccc2c(c1)N(Cc1ccccc1F)C(=O)c1ccccc1S2=O (configuration not stated)	-19%	11%	-48%[59 µM]	?	.	.
CCOC(=O)c1scc(-c2ccc(C)cc2)c1S(=O)(=O)Nc1ccc(OC)c(Cl)c1	-22%	-6%	?	-19%	.	.
COc1ccc2cc(/C=C/C(=O)c3ccco3)c(Cl)nc2c1	.	.	50µM*	3%	.	.
COc1ccccc1C(=O)C1CCCN(C(=O)c2cn3cc(Cl)ccc3n2)C1 (configuration not stated)	-6%	34%	28µM*	-26%	11	-2
Cc1ccc(S(=O)(=O)CCc2nnc(NC(=O)c3cnccn3)s2)cc1	?	25%	?	-2%	5	-5
COc1ccc2nc(NC(=O)Nc3cccc4ccccc34)sc2c1	-25%	75%	-8%	-13%	.	-10
COc1cc(CNc2ccc(O)cc2)cc(Br)c1OCc1ccccc1	45µM*	?	25µM*	40µM*	.	-2
COC(=O)CCC(=O)OC1(C)C(=O)C2=COC(c3ccc(OC)cc3)=CC2=C(Br)C1=O (configuration not stated)	32µM*	?	?	45µM*	?	-21
CCN(CC)CCNC(=O)Cn1ncc2c([nH]c3ccccc32)c1=O	8%	10%	5%[59 µM]	-1%	.	.
O=C(COc1ccc([N+](=O)[O-])cc1)Nc1nc(-c2ccccn2)cs1	28µM*	9%	35µM*	56µM*	-92*	-79*
Cc1cc(C)c(NC(=O)Cn2c(=O)n(CCC(=O)NCc3ccccc3Cl)c(=O)c3sccc32)c(C)c1	3%	19%	6%[59 µM]	0%	.	.
SMILES	JMJD2A Tudor	HP1b binding inh	G9a block	BAZ2B inh	CtBP-E1A blk	Six1-Eya2 blk
CCN(CC)c1ccc(NC(=O)c2ccccc2F)cc1	?	-14%	?	45µM*	-22	-26
CCCCCCCCCCCCCCCC(=O)C1=C(O)C(CO)OC1=O (configuration not stated)	.	.	10µM*	.	.	.
Cn1c(N)c(C(=O)Nc2ccc3ccccc3c2)sc1=S	-18%	-21%	7.1µM*	0%	2	-1
Cc1ccc(NC(=O)COc2coc(CN3CCc4ccccc43)cc2=O)cc1Cl	45µM*	-35%	-26%	50µM*	-1	1
CCN(CC)c1nc2ccccc2[nH]1	-6%	28%	3%	-4%	4	1
S=C1NC=NC2N=CNC12 (configuration not stated)	.	.	22µM*	.	.	.
C#CCOCCOCCOCCNc1nc(N2CCN(C(=O)[C@H](CCCCN)n3cc([C@@H](N)CC(C)C)nn3)CC2)nc(N2CCN(C(=O)[C@H](Cc3ccc(O)cc3)n3cc([C@@H](N)CC(C)C)nn3)CC2)n1	79µM*	-7%	4%[12.7 µM]	56µM*	-17	-4
COc1ccccc1N1CCN(S(=O)(=O)c2cc3c(cc2C)NC(=O)CO3)CC1	-31%	18%	79µM*	-29%	-13	-24
C=CCn1c(=S)[nH]c2sc3c(c2c1=O)CCC3	-32%	12%	3.2µM*	-5%	9	-2
CC(=O)c1ccc(NC(=O)c2sc3nc(N4CCOCC4)c4c(c3c2N)CCCC4)cc1	5%	30%	25µM*	-28%	.	7
COCc1nnc(NC(=O)CCS(=O)(=O)c2ccccc2)s1	-9%	?	45µM*	?	-1	3
Cc1ccccc1NNC(=O)C(=O)NNc1ccccc1C	18µM*	?	?	50µM*	.	-3
COc1ccc(C2CC(=O)N(CC(=O)Nc3cccc(C)c3C)c3ccccc3S2)cc1OC (configuration not stated)	-25%	4%	-5%[59 µM]	-5%	.	.
Cc1ccc2c(=O)cc(C(=O)Nc3ccc(S(=O)(=O)N4CCCCC4C)cc3)oc2c1C (configuration not stated)	-14%	23%	-8%[59 µM]	-16%	.	.

High-throughput results: PubChem, National Center for Advancing Translational Sciences (NCATS)
